Screening data: PubChem, Broad Institute
FadD28 binding – inhibitors of Mycobacterium tuberculosis FadD28 bisubstrate binding; inhibition, % at 12.5 µM; FadD28 bisubstrate probe binding, fluorescence polarization; AID 588549; actives 0.22% (n = 360,000); in the data active = inhibition above about 8.5%, passing the limit was not always enough
PrP UTR inh – suppresses PrP 5' UTR mRNA reporter expression | cell-based PrP 5' UTR mRNA reporter, plate reader | inhibition, % (no concentration beside the values) | actives 0.35% (n = 340,000) | AID 488862; in the data active = inhibition above about 52%
Y pestis TopoI – Y. pestis Topo-I inhibition via cleavage products; AID 504884; activity, % at 10 µM; actives 0.064% (n = 360,000); Y. pestis Topo-I cleavage product accumulation, plate reader; in the data active = activity above about 50%, passing the limit was not always enough
Mtb BioA inh – blocks M. tuberculosis BioA enzyme activity; purified M. tuberculosis BioA enzyme, plate reader; inhibition, % at 9.99 µM; actives 0.096% (n = 360,000); AID 602481; in the data active = inhibition above about 40%
PfHsp40 yeast – compounds rescuing yeast from Plasmodium falciparum HSP40 toxicity. S. cerevisiae expressing PfHsp40, growth rescue, ATP luminescence. growth rescue, % at 12.5 µM. actives 0.68% (n = 340,000); in the data active = growth rescue above about 28%, passing the limit was not always enough;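 also: yeast W303a lacking pdr1 and pdr3 grown in galactose medium; growth measured after three days at 30 °C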
PrP 5UTR single – prion 5' UTR mRNA inhibition, cherry-pick retest; actives 48% (n = 1,100); shares compounds with PrP UTR inh; cell-based prion protein 5' UTR reporter, plate reader; AID 504592; inhibition, % at 2.5 µM; in the data active = inhibition above about 54%
Numbers stand for hits; 0 = inactive; ? = inconclusive; - = no result given. In the library only some 1.1% were active in any assay of this set; here they are far more common.

SMILES	FadD28 binding	PrP UTR inh	Y pestis TopoI	Mtb BioA inh	PfHsp40 yeast	PrP 5UTR single
O=C(NCc1ccccc1Cl)c1ccc[nH]1	0	77	0	0	0	0
Cc1ccc(C(=O)O/N=C(\N)c2ccccn2)cc1	0	87	0	0	0	94
CC(=O)c1c(C)[nH]c(C(=O)COC(=O)CCCOc2ccccc2)c1C	0	58	0	-	0	?
Cc1ccc(-c2cc3c(N=O)c4ccccc4c-3n[nH]2)cc1	0	78.8	0	-	0	80.7
CCOc1ccc2nc(NC(=O)c3ccccn3)sc2c1	0	63.4	0	0	0	0
O=C1OCCN1C(=O)[C@H]1[C@H](c2ccccc2)C(c2ccc(F)cc2)=NN1c1ccc(Br)cc1	0	67	0	0	0	0
CN(C)c1ccc(/C=N/N=C2/NC(=O)/C(=C/c3ccc([N+](=O)[O-])cc3)S2)cc1	0	62.5	0	0	0	0
CCOC(=O)N/N=C/c1ccc(N(CC)CC)cc1O	0	0	0	-	0	-
S=c1[nH]nc(-c2cc3c(s2)-c2ccccc2CC3)o1	?	0	0	-	0	-
CCSc1n[nH]c(=S)s1	0	77	0	-	0	0
CC(C)(C)c1ccc(C(=O)O/N=C(\N)c2ccccn2)cc1	0	77	0	0	0	75
C=C(C(=O)c1ccccc1)C(CC(=O)c1ccccc1)c1ccccc1 (configuration not stated)	0	0	0	-	0	-
Cc1nn(CCc2nn[nH]n2)c2nc(-c3ccc(C4CCCCC4)cc3)cc(C(F)(F)F)c12	14.4	63.2	0	-	0	0
CC(C)n1cnc2c(Nc3cccc(Cl)c3)nc(NCCCO)nc21	0	0	0	0	0	-
C[C@H](CO)N1C[C@H](C)[C@@H](CN(C)Cc2ccc(Cl)c(Cl)c2)Oc2ccc(NS(=O)(=O)c3cccs3)cc2CC1=O	-	-	-	0	-	-
COc1ccc(NC(=O)Nc2ccc3c(c2)C(=O)N([C@@H](C)CO)C[C@H](C)[C@@H](CN(C)S(=O)(=O)c2ccc(C)cc2)OCCCC[C@@H](C)O3)cc1	-	-	-	0	-	-
COc1cc(SC)ccc1C(=O)Nc1ccc(Br)cn1	0	68.2	0	0	0	67.0
CC1CCC/C=C/C(=O)c2c(O)cc(O)cc2CC(=O)O1 (configuration not stated)	0	0	0	0	0	-
COc1ccc(/C=C2\SC(=O)N(CCCC(=O)Nc3cc(Cl)ccc3C(=O)O)C2=O)cc1	0	91.7	0	-	0	83.1
CCOC(=O)c1ccc(NC(=O)COc2ccccc2CNCCO)cc1	0	74	0	-	0	0
Cc1cccc(NC(=S)N(CCCN2CCOCC2)Cc2cn(C)c3ccccc23)c1	0	0	0	0	0	-
CCSc1nc(-c2ccccc2)nc(C(Cl)Cl)n1	0	63	0	0	0	79
C[C@H](O)C#Cc1cnc2c(c1)C(=O)N([C@@H](C)CO)C[C@H](C)[C@@H](CN(C)C(=O)c1ccccc1F)O2	-	-	-	0	-	-
Cn1c(O)c(C=NC2CCCCC2)c(=O)[nH]c1=S	0	53	0	-	0	0
C[C@H]1CCC[C@@H](O)CCC/C=C/c2cc(O)cc(O)c2C(=O)O1	0	0	0	0	0	-
SMILES	FadD28 binding	PrP UTR inh	Y pestis TopoI	Mtb BioA inh	PfHsp40 yeast	PrP 5UTR single
COc1ccc(OC)c(C2C3=C(COC3=O)Nc3cc4c(cc32)OCO4)c1 (configuration not stated)	0	58	0	0	0	90
C=Cc1cc(OC)c2c(c1)c(=O)oc1c2cc(OC)c2c(O)ccc(C3OC(C)C(O)C(C)(O)C3O)c21 (configuration not stated)	0	68	0	-	0	75
COc1cccc(S(=O)(=O)N2C[C@@H](O)COC[C@H]3O[C@H](CC(=O)N4CCN(C)CC4)CC[C@@H]32)c1	-	-	-	0	-	-
COCC(=O)N[C@@H]1C=C[C@@H](CC(=O)NCc2ccccc2OC)O[C@@H]1CO	-	-	-	0	-	-
COc1cc2c(c(OC)c1OC)-c1ccc(O)c(=O)cc1C(NC(C)=O)CC2 (configuration not stated)	0	62.8	0	0	0	86.4
COCC#Cc1ccc2c(c1)O[C@H](CN(C)C(=O)COC)[C@H](C)CN([C@H](C)CO)S2(=O)=O	-	-	-	0	-	-
O=[N+]([O-])c1ccc(O)c(/C=N/NC(=S)Nc2ccc(Cl)cc2Cl)c1	?	0	0	0	0	-
